Screening results as filed in PubChem.
The list is not random: actives were taken first. Their share in the collection is about 0.71%.
Eya2 phos inh – qHTS Assay for Inhibitors of the Phosphatase Activity of Eya2 | Protein phosphatase EYA2 (Homo sapiens), O00167 | recombinant Eya2, OMFP fluorescence dephosphorylation (OMFP is methylfluorescein phosphate) | Potency, µM (series often up to 76.9 µM), actives largely listed as inhibitors | actives 0.006% (n = 330,000) | AID 488837, 2010
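Eya2 protein (added as 0.2 uM solution) was preincubated with compound for 10 min at ambient temperature in 50 mM HEPES pH 7.5, 50 mM NaCl, 5 uM MgCl2, 0.05% BSA, 1 mM DTT. OMFP (added at 50 uM) then reacted 10 min; fluorescence read at 485/525 nm.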
GALK inhibitor – qHTS Assay for Inhibitors of Human Galactokinase (GALK); Potency, µM (top dose mostly 57.5 µM), hits mostly inhibitors; Purified GALK, Kinase-Glo residual ATP luminescence; actives 0.007% (n = 270,000); P51570; AID 1868, 2009
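The enzyme phosphorylates galactose (100 uM) using ATP (35 uM); inhibition is detected as higher residual ATP, quantified by bioluminescence after 1 h reaction at room temperature, pH 8.0.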
PI4K2A inh – qHTS for small molecular inhibitors of PI4K2A; Phosphatidylinositol 4-kinase type 2-alpha (Homo sapiens), Q9BTU6; purified PI4K2A, ADP-Glo luminescence, 1 h; active compounds read low; activity change, negative = inhibition, % at 76.9 µM; actives 0.13% (n = 420,000); AID 1346378, 2018; in the data active = activity change below about -50%; inconclusive = mostly about -30% to -49%
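Compounds are screened against recombinant PI4K2A using PI as substrate and ATP, the latter dispensed at 300 microM. Reactions run one hour at ambient temperature before ADP-Glo detection; full inhibition defined by wells lacking enzyme.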
USP2a inh – qHTS Assay for Inhibitors of Ubiquitin-specific Protease USP2a Using CHOP2 as the Reporter; actives 0.01% (n = 330,000); Potency, µM (titrated, usually from 38.3 µM), most hits filed as inhibitors; USP2 core, Ub-CHOP2 coupled fluorogenic reporter, 485/531
Target sequence (O75604 whole entry, looked up): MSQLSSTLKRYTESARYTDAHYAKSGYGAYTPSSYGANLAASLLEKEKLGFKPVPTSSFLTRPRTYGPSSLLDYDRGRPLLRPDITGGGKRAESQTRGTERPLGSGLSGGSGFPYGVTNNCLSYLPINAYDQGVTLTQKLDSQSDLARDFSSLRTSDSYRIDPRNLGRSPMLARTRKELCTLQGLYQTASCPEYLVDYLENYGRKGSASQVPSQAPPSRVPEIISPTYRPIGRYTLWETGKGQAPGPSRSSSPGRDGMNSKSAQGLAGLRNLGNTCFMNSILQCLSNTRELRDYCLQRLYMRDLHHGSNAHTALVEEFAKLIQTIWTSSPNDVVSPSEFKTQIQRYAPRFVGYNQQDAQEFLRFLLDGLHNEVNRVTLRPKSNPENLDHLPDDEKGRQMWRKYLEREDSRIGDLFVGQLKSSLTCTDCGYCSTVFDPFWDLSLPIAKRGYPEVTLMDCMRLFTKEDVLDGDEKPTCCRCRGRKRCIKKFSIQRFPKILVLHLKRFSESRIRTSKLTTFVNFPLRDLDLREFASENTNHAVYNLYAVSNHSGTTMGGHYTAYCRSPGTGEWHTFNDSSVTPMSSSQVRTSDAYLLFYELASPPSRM
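Cell-free coupled assay: 10nM USP2 core preincubated 30min RT with compound in Tris-HCl pH 8.0/CaCl2/CHAPS buffer, then 25nM Ub-CHOP2 and 25nM reporter substrate; fluorescence (Ex 485/Em 531) read after 60min RT, normalized to NEM inhibition, concentration-response curves fitted.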
Coupling enz – qHTS Assay for Inhibitors of Fructose-1,6-bisphosphate Aldolase from Giardia Lamblia: Coupling assay counterscreen; coupling enzyme system counterscreen, AmpLite Red fluorescence; activity change, negative = inhibition, % at 58.2 µM, hits read low; actives 0.67% (n = 290,000); AID 2472, 2010; in the data active = activity change below about -30%
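Fluorescence at 525 nm excitation and 598 nm emission measured inhibition of the coupled detection system without aldolase. Compounds (at 57.5 uM final) were preincubated 10 min at room temperature with coupling enzyme reagent before a 20 min substrate/AmpLite Red step.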
USP1-UAF1 inh – Inhibitors of USP1/UAF1: Primary Screen. recombinant USP1/UAF1, Ub-Rhodamine cleavage fluorescence. Potency, µM (titrated, usually from 57.1 µM), most hits filed as inhibitors. actives 0.23% (n = 390,000); note: nearly all actives have a fitted effect of over 60% in size
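USP1/UAF1 complex at 1 nM was preincubated with compound for 15 min at room temperature, then Ub-Rho substrate (150nM final) was added. Fluorescence (480/540 nm) was read kinetically, 6 reads every 60 seconds.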
Hits are given with their value; i = inactive; ? = inconclusive; nt = not tested or not shown. Unless noted, calls come from the whole dose curve; as a rule, active = well fitted curve in the direction sought with a large enough effect; inconclusive = small, poorly fitted or top-dose-only effect, or another doubt; inactive = no such curve, though single readings can be large; an effect the other way counts as inactive or inconclusive.

SMILES	Eya2 phos inh	GALK inhibitor	PI4K2A inh	USP2a inh	Coupling enz	USP1-UAF1 inh
CCN(CC)c1ccc2c(-c3ccc(S(=O)(=O)O)cc3S(=O)(=O)[O-])c3ccc(=[N+](CC)CC)cc-3oc2c1	?	i	?	?	i	31.6µM
Cc1ccc(S(=O)(=O)N2[C@@H](c3ccccc3)C(C(=O)O)=CC[C@H]2c2ccc(Cl)c(Cl)c2)cc1	i	nt	i	i	nt	?
Cc1cc(CCCOc2c(C)cc(-c3noc(C(F)(F)F)n3)cc2C)on1	nt	nt	i	nt	nt	nt
Cc1onc(-c2c(Cl)cccc2Cl)c1C(=O)Cl	nt	nt	i	nt	nt	nt
CC1=CC2=NC(=O)/C(=C/c3coc4ccc(Cl)cc4c3=O)C(=N)N2O1	?	i	i	?	i	28µM
Cc1cccc(N2C(=O)c3cccc4c(N(C)CCO)ccc(c34)C2=O)c1	?	i	i	?	i	28.2µM
CCS(=O)(=O)n1nc(-c2ccco2)nc1SC	nt	i	i	nt	-75.9	i
COc1ccc2c(c1)O[C@H](c1ccc3c(c1)OCO3)[C@@H](OC(=O)NCc1ccco1)C2=O	nt	nt	nt	nt	i	nt
COc1c(C)cccc1C(=O)Nc1ccc(N2CCOCC2)c(Cl)c1	i	i	i	i	-35.0	i
CCN1CCN(C(=O)c2ccc(-c3nc4ccccc4s3)s2)CC1	i	i	i	i	i	i
COc1cc(Cl)cc2c1Sc1ccccc1/C2=C/CCN(C)C	i	i	i	i	i	i
COCCOC(=O)c1[nH]c2c(c1C)C(=O)C(C(=O)OC)C(C)C2 (centres undefined)	i	i	i	i	-35.7	i
CC(C)(C)c1nnc(NS(=O)(=O)c2ccc(N)cc2)s1	nt	nt	i	nt	nt	nt
CC(C)OCCCNC(=S)Nc1ccc(S(N)(=O)=O)cc1	i	i	i	i	-65.4	i
c1ccc2sc(-c3ccc4c(c3)OCO4)nc2c1	i	i	-67.6	i	i	i
CCOC(=O)c1cc2c(ccn2C)n1CC(=O)N1CCN(c2cccc(C(F)(F)F)c2)CC1	i	i	i	i	-32.8	i
CCN(CC)c1ccc(/C=C(/C#N)C(=O)NCc2ccccc2)o1	i	i	i	?	i	31.6µM
Oc1ccc(N=Cc2ccc(O)c(O)c2)cc1	i	i	i	i	-46.5	7.94µM
CC1CN(c2cc3c(cc2F)c(=O)c(C(=O)O)cn3-c2ccc(F)cc2F)CCN1 (centres undefined)	nt	nt	i	nt	nt	nt
CCOc1ccc(C(=O)Nc2cc(C)ccn2)cc1	i	i	-72	i	i	i
CC(=O)C(C(C)=O)C1(O)C(=O)c2ccccc2C1=O	i	i	?	i	-30.5	7.94µM
Cc1ccc(S(=O)(=O)N2[C@@H](c3ccccc3F)C(C(=O)O)=CC[C@H]2c2ccc(Cl)c(Cl)c2)cc1	?	nt	i	11µM	nt	i
CCN(CC)c1ccc(C(=C2C=CC(=[N+](CC)Cc3cccc(S(=O)(=O)[O-])c3)C=C2)c2ccc(N(CC)Cc3cccc(S(=O)(=O)O)c3)cc2)cc1	nt	nt	nt	nt	i	nt
O=C(OC12CCCN(C1)/C(=C/c1ccc(Cl)cc1)C2)C1CCCCC1 (centres undefined)	nt	nt	i	nt	nt	nt
c1ccc(-c2ccccc2OCCOCCN2CCOCC2)cc1	i	i	i	i	-51	i
SMILES	Eya2 phos inh	GALK inhibitor	PI4K2A inh	USP2a inh	Coupling enz	USP1-UAF1 inh
O=C(NC1CCCc2c1cnn2-c1ccc(F)cc1F)c1cccs1 (centres undefined)	nt	nt	i	nt	nt	nt
Nc1ccc2oc(CCc3ccccc3)nc2c1	i	i	?	i	-35	i
c1ccc(N2CCN(c3nc4cc5c(cc4s3)OCCO5)CC2)cc1	i	i	i	i	i	i
O=C(O)C1OC(O)C(O)C(O)C1O (centres undefined)	nt	nt	nt	nt	i	nt
C=CC[C@@](C(C)=O)(C(=O)OC)C(NC(=O)OC(C)(C)C)c1ccccc1 (some centres undefined)	nt	nt	nt	nt	i	nt
CC(C)(C)[Si](C)(C)c1c2c(nc3ccc(OCc4ccccc4)cc13)-c1cccc(=O)n1C2	nt	nt	nt	nt	i	nt
